The source of these data is PubChem BioAssay.

Test [1] has as its system Wnt5a (protein binding on small-molecule microarray). Put plainly: small molecules binding Wnt5a protein – biophysical, small-molecule microarray, 635/667 nm fluorescence, primary screen (AID 1142).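 Further: fluorescence read at 667 nm with signal to noise per printed feature.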 Conditions: 635 nm fluorescence, higher = more signal.
Test [2] in a line: ATP-based viability of Huh7 replicon cells – cell-based, CellTiter-Glo luminescence, basal, 48 h, cytotoxicity control for HCV replication inhibitor project, primary screen (AID 1143).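 Further: Huh7 hepatoma cells carrying a hepatitis C replication reporter with no stimulus; test concentration not given here.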 To be noted: higher = more signal, called active from +8 up or from −8 down.
Test [3] is described as follows: Pseudomonas biofilm growth suppression – PAO1 strain, BacTiter-Glo luminescence, LB-PBS, primary screen (AID 1144). To be noted: P. aeruginosa PAO1 biofilm, 12 h, higher = more signal.
Test [4] is described as follows: basal CRE-LacZ reporter activity in PC12 – cell-based, unstimulated, primary screen (AID 1145). To be noted: no forskolin, luminescence, 4.5 h, higher = more signal, called active from +8 up or from −8 down.
A short description of test [5]: forskolin-driven CRE-LacZ activity in PC12 – cell-based, CRE-LacZ reporter, forskolin-stimulated, primary screen (AID 1146).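 Further: PC12 cells with 6xCRE LacZ reporter stimulated by forskolin 10 µM; beta-galactosidase reporter signal reflecting CREB driven transcription.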 To be noted: luminescence, 4.5 h, higher = more signal, called active from +8 up or from −8 down.
Test [6] deals with Streptavidin (Streptomyces avidinii) (UniProt P22629). In words: compounds binding control protein streptavidin – biophysical, small-molecule microarray, 635/667 nm fluorescence, artefact control for SMM compound annotation, primary screen (AID 1147).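 Further: signal reflects streptavidin binding to arrayed compounds as a control protein.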 Conditions: higher = more signal.
Chain of Streptavidin (Streptomyces avidinii) (P22629 whole entry, looked up): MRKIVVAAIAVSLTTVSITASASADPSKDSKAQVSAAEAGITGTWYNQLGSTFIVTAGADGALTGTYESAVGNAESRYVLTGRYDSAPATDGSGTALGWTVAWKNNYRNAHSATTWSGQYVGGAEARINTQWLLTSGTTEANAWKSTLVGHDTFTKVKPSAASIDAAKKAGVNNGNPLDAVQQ
Test [7] in a line: probe aInhba binding on compound microarray – biochemical, small-molecule microarray, 635/667 nm fluorescence, primary screen (AID 1148).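 Further: score merges 667nm spot fluorescence with signal-to-noise for antibody binding to printed compounds.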 To be noted: higher = more signal.
Test [8] has as its target Torsin-1A (Homo sapiens) (UniProt O14656). In words: TOR1A wild-type binding on microarray – cell lysate, small-molecule microarray, lysate, 635/667 nm, primary screen (AID 1149). Conditions: COS7 hTOR1A-WT lysate, 635 nm fluorescence, higher = more signal.
The target is the same in test [9]. Put plainly: torsin A mutant lysate binding on microarrays – cell lysate, small-molecule microarray, COS7 lysate, 635/667 nm fluorescence, primary screen (AID 1150).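 Further: score pools 667 nm emission and signal to noise measuring lysate protein binding.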 Conditions: COS7 hTOR1A mutant lysate, 635 nm fluorescence, higher = more signal.
Test [10] deals with Sonic hedgehog protein (Shh). Put plainly: Sonic hedgehog microarray binding compounds – biochemical, small-molecule microarray, 635/667 nm fluorescence, primary screen (AID 1151).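 Further: Shh protein binding to compounds spotted on small-molecule microarray slides; score combines spot fluorescence intensity with signal-to-noise across triplicate slides.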 To be noted: 635 nm fluorescence, higher = more signal.
The nature of test [11]: optical density shifts of acrAB sulA E. coli – strain DRC41, OD650, 48 h, E. coli filamentation inducer project, primary screen (AID 1152).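 Further: E. coli MC1000 strain DRC41 lacking acrAB efflux pump and sulA.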 Conditions: higher = more signal, called active from +8 up or from −8 down.
Test [12] in a line: probe aLefty1 binding on compound microarray – biochemical, small-molecule microarray, 635/667 nm fluorescence, primary screen (AID 1153).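 Further: score merges spot fluorescence with signal-to-noise ratio from the scanned slide images.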 Conditions: higher = more signal.
A short description of test [13]: plasmodial surface anion channel blockers, osmotic lysis – cell-based, P. falciparum Indochina, OD700, 1 h, primary screen (AID 1154). Conditions: P. falciparum Indochina infected RBC osmotic lysis, higher = more signal, called active from +8 up or from −8 down.
Test [14] in a line: plasmodial surface anion channel blockers, osmotic lysis – cell-based, P. falciparum Indochina, OD700, 2 h, primary screen (AID 1155).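 Further: lysis reports solute entry through the parasite surface anion channel PSAC.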 To be noted: P. falciparum Indochina infected erythrocytes, higher = more signal, called active from +8 up or from −8 down.
Test [15] can be described thus: changes in parasitized red cell lysis, either direction – P. falciparum Indochina, OD700, 3 h, PSAC antagonist project, primary screen (AID 1156). To be noted: P. falciparum-infected erythrocytes, osmotic lysis, higher = more signal, called active from +8 up or from −8 down.
Test [16] in a line: plasmodial surface anion channel blockers, osmotic lysis – cell-based, P. falciparum Indochina, OD700, 18 h, primary screen (AID 1157). Conditions: P. falciparum Indochina infected erythrocytes, osmotic lysis OD700, 18 h; higher = more signal, called active from +8 up or from −8 down.
A short description of test [17]: S6 kinase pathway phospho-S6 level changes – cell-based, A549, cytoblot, luminescence, serum-stimulated, primary screen (AID 1158).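 Further: serum-stimulated A549 lung adenocarcinoma cells; signal is phosphorylated S6 detected by cytoblot immunostaining with HRP secondary.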 Conditions: 5 h, higher = more signal.
The target of test [18] is NADPH oxidase 2 (Homo sapiens) (UniProt P04839). In words: compounds shifting NOX2 Amplex Red fluorescence – cell-based, HEK293-NOX2, PMA-stimulated, NOX inhibitor project, primary screen (AID 1159). Further: test concentration not given here. To be noted: 45 min, higher = more signal, called active from +8 up or from −8 down.
Chain of NADPH oxidase 2 (Homo sapiens) (P04839 whole entry, looked up): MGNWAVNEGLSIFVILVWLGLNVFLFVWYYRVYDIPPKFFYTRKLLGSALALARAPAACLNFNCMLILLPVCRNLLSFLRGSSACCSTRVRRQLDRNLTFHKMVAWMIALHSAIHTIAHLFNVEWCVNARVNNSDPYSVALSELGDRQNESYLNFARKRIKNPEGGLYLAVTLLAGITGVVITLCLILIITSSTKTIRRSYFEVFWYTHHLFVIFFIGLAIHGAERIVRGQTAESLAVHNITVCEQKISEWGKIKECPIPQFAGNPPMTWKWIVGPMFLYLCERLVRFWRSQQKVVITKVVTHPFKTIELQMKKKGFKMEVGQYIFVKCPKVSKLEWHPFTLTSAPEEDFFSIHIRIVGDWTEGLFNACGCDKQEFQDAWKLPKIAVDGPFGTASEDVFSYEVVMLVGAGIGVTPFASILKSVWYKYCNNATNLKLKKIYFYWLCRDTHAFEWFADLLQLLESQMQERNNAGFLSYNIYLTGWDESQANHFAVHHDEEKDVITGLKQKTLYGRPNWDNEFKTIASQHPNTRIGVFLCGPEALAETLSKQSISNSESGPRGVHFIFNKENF
Test [19] concerns the target NADPH oxidase 4 (Homo sapiens) (UniProt Q9NPH5). In words: compounds shifting NOX4 Amplex Red fluorescence – cell-based, HEK293-NOX4, tetracycline-induced, NOX inhibitor project, primary screen (AID 1160). To be noted: HEK293-NOX4, Amplex Red H2O2 fluorescence, 45 min; higher = more signal, called active from +8 up or from −8 down.
The target in test [20] is NADPH oxidase 5 (Homo sapiens) (UniProt Q96PH1). Put plainly: compounds shifting NOX5 Amplex Red fluorescence – cell-based, HEK293-NOX5, NOX inhibitor project, primary screen (AID 1161). To be noted: HEK293-NOX5, ionomycin, 45 min, higher = more signal.
Chain of NADPH oxidase 5 (Homo sapiens) (Q96PH1 whole entry, looked up): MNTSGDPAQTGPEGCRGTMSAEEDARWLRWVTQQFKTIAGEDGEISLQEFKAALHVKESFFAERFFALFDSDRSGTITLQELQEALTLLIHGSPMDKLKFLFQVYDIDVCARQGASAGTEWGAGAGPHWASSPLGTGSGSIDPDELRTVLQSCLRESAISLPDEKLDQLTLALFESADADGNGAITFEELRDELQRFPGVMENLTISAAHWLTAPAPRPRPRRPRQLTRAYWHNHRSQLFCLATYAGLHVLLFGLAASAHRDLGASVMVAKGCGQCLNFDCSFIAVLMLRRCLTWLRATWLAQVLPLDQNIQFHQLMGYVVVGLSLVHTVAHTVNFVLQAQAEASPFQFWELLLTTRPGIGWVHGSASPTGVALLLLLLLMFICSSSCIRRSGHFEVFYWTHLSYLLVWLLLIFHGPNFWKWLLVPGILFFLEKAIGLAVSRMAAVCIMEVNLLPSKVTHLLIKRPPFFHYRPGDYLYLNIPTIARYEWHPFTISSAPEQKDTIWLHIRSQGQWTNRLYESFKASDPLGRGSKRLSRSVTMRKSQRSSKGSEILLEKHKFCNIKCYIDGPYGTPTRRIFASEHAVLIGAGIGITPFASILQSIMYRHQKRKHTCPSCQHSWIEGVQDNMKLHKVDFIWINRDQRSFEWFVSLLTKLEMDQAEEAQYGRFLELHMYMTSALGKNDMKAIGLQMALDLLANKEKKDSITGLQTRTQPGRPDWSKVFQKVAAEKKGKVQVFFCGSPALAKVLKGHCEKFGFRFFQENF

Calls of active or inactive are those of the source. Unless noted, how the calls were made is not given here.

Chain of Torsin-1A (Homo sapiens) (O14656 whole entry, looked up): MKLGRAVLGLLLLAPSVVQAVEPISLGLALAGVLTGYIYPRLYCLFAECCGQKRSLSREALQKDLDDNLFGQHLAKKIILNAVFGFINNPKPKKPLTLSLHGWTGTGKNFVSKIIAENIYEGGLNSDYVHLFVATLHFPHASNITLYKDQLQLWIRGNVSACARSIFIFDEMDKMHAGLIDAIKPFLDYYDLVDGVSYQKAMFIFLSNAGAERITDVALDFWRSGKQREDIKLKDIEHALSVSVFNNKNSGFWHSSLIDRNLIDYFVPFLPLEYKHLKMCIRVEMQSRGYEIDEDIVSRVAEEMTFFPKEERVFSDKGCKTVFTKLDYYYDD
Chain of NADPH oxidase 4 (Homo sapiens) (Q9NPH5 whole entry, looked up): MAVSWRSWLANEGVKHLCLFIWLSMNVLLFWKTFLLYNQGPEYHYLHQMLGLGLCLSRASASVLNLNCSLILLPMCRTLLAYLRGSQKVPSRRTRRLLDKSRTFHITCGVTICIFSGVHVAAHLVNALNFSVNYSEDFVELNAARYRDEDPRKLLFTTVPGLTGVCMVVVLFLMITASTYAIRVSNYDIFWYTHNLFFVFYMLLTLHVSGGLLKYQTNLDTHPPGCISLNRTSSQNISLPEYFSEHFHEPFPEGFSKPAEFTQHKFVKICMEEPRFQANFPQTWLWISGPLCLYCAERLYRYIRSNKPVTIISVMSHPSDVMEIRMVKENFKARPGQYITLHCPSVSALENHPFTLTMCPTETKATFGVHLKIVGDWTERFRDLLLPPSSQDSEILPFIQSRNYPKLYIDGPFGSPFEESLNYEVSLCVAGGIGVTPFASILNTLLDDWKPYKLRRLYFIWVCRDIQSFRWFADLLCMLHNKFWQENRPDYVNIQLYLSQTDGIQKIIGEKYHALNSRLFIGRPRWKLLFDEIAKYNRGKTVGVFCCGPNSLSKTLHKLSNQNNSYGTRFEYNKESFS

With `O=C(NCC(F)(F)F)[C@@H]1c2ccccc2C(=O)N(Cc2cc(C(F)(F)F)cc(C(F)(F)F)c2)[C@H]1c1ccc(CO)cc1`, the composite z-score in [1] was 0.362; in [6], -0.49; in test [7] it was 0.0074; with Torsin-1A (Homo sapiens) [8], 0.325; in the test with Torsin-1A (Homo sapiens) [9] it was 0.201; in test [10], 0.363. Also, the composite z-score in test [12] came out at 0.114. Besides, the z-score in [2] was -1.49 (inactive); in test [3], -0.483 (inactive); in test [4], 0.701 (inactive); in test [5], -1 (inactive); in test [11], 0.648 (inactive); in test [13], 2.54 (inactive). For the same compound, the z-score in test [14] is 0.0323 (inactive); in test [15] it was 0.473 (inactive); in test [16], 0.257 (inactive); in test [17] it was 0.751; in test [18], 0.16 (inactive); in [19], 0.746 (inactive). The z-score in [20] is 1.11.
In the case of `COCCOC(=O)N1C(=O)[C@@]2(c3cc(C#CCNC(N)=O)ccc31)[C@H](C(=O)Nc1nc3ccccc3s1)[C@H]1C(=O)O[C@H](c3ccccc3)[C@H](c3ccccc3)N1[C@@H]2c1ccc(O)cc1`, the composite z-score is 0.0623 in test [1]; 0.753 in test [6]; 0.189 in test [7]; -0.227 with Torsin-1A (Homo sapiens) [8]; -0.023 in the test with Torsin-1A (Homo sapiens) [9]; 0.527 in [10]. The composite z-score in test [12] is 0.317. Also, the z-score in test [2] was 0.284 (inactive); in [3] it was 0.326 (inactive); in test [4], -0.168 (inactive); in test [5], -0.227 (inactive); in [11] it was -0.614 (inactive); in [13] it was 1.1 (inactive). Also, the z-score was 0.476 (inactive) in test [14]; -0.385 (inactive) in [15]; 1.05 (inactive) in test [16]; 0.637 in test [17]; 0.95 (inactive) in [18]; -1.12 (inactive) in test [19]. In addition, in [20], the z-score was 0.142.
Turning to `O=C1OC[C@@H](c2ccccc2)n2cc(/C=C/c3ccccc3)cc21`, the composite z-score in test [1] is 0.044; in test [6] it was 0.723; in test [7] it was -0.0933; in the test with Torsin-1A (Homo sapiens) [8], -1.43; in the test with Torsin-1A (Homo sapiens) [9], -0.565; in test [10] it was 0.319. Further, the composite z-score in [12] is -0.0868. Further, the z-score was -4.14 (inactive) in test [2]; 0.927 (inactive) in [3]; 9.55 (active) in test [4]; -0.54 (inactive) in test [5]; 0.989 (inactive) in test [11]; 16.3 (active) in test [13]. Moreover, the z-score is 0.408 (inactive) in test [14]; 2.6 (inactive) in test [15]; -1.8 (inactive) in test [16]; 0.693 in test [17]; 0.0419 (inactive) in test [18]; 0.618 (inactive) in test [19]. Also, in [20], the z-score is -0.408.
On to `CC(=O)NCCCC[C@@H]1NC(=O)[C@H]2C[C@@H](C(=O)NCCCCCN)[C@@H](c3ccc(O)cc3)N2C1=O`, for which the composite z-score in [1] is 0.0662; in test [6], 0.947; in [7] it was -0.0658; with Torsin-1A (Homo sapiens) [8] it was 0.274; in the test with Torsin-1A (Homo sapiens) [9], 0.568; in test [10], 1.01. This compound displayed a composite z-score in test [12] of 0.302. Moreover, the z-score in test [2] was 0.0104 (inactive); in [3], 0.447 (inactive); in [4], -0.0038 (inactive); in test [5] it was 0.126 (inactive); in test [11], -0.556 (inactive); in test [13], 0.537 (inactive). Further, the z-score in test [14] was 0.33 (inactive); in test [15] it was 0.0814 (inactive); in [16], 0.302 (inactive); in [17], -0.413; in test [18], 0.178 (inactive); in [19], -1.24 (inactive). The z-score in test [20] worked out at 1.01.
